Screening data: PubChem, National Center for Advancing Translational Sciences (NCATS)
LASV entry inh: blocks Lassa virus binding to or entry into cells; 1.2% of 300,000 active; Lassa virus pseudotype entry inhibition, cell reporter; AID 540256; Potency, µM (series often up to 37.9 µM), for the others: top-dose activity change, negative = inhibition, most hits filed as inhibitors; calls by dose curve; tested in HEK293 cells; further: potency means the concentration at half of the fitted maximal effect; nearly all actives have a fitted effect of over 50% in size
HCMV antiviral: human cytomegalovirus inhibition; activity change, negative = inhibition, % at 57.5 µM; HFF cells, HCMV-luciferase reporter, 72 h; active compounds read low; 4.5% of 410,000 active; in the data active means activity change below about -60%; inconclusive means no clear call, values can overlap the other calls; inactive means above about -39%
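Inhibition of viral replication was scored as loss of reporter luminescence in HFFs infected with HCMV-luciferase (MOI 1 PFU/cell) for 72 h; compounds tested at 2 doses, normalized to buffer and Salinomycin controls.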
Vaccinia mCherry: vaccinia inhibition (mCherry reporter). Vaccinia virus mCherry reporter infection, fluorescence. Potency, µM (series often up to 36.5 µM), for inactives: at the highest dose activity change, negative = inhibition, actives largely listed as inhibitors. 0.63% of 310,000 active; calls by dose curve; tested in A549 cells; further: potency means the concentration at half of the fitted maximal effect; nearly all actives have a fitted effect of over 35% in size
Vaccinia Venus: vaccinia inhibition (Venus reporter). Vaccinia virus Venus reporter expression, fluorescence. AID 720580. Potency, µM (highest dose often 36.5 µM), for inactives: top-dose activity change, negative = inhibition, usual class: inhibitors. 0.46% of 330,000 active; calls by dose curve; tested in A549 cells; further: potency means the concentration at half of the fitted maximal effect; nearly all actives have a fitted effect of over 30% in size
FMDV inh: blocks foot and mouth disease virus | FMDV antiviral cell-based qHTS | Potency, µM (doses to about 57.9 µM), without a hit: at the top dose activity change, negative = inhibition, hits mostly inhibitors | 1.2% of 410,000 active | AID 1159524; calls by dose curve; tested in HEK293T cells; further: read-out not given here; potency means the concentration at half of the fitted maximal effect; nearly all actives have a fitted effect of over 45% in size
Marburg entry inh: blocks Marburg virus binding to or entry into cells. Marburg virus pseudotyped entry inhibition, cell reporter. Potency, µM (top dose mostly 37.8 µM), for the others: top-dose activity change, negative = inhibition, usual class: inhibitors. 1.8% of 300,000 active. AID 540276; calls by dose curve; tested in HEK293 cells; further: potency means the concentration at half of the fitted maximal effect
Numbers without * were called inactive; i = inactive; ? = inconclusive; . = no result given; ! = not confirmed by another sample; [ ] = remark or other dose. Most compounds without a hit are left out; they make up all but 6.5% or so of the library. On the % scale 0 is the no-effect control and ±100 the full control effect.

SMILES	LASV entry inh	HCMV antiviral	Vaccinia mCherry	Vaccinia Venus	FMDV inh	Marburg entry inh
CCc1ccc(-c2nc(CN3CCCC(C(=O)NCc4ccc(C)cc4)C3)c(C)o2)cc1 (stereo unspecified)	?	11.5	?	-20.9%	?	-2.3%[46.1 µM]
O=C(Cc1ccccc1)NC(NC(=S)Nc1cc(Cl)ccc1Cl)C(Cl)(Cl)Cl (stereo unspecified)	-9.7%	-36.1	.	.	3.4%	-15.9%
Cc1ccc(C)c(CN2C(=O)c3ccccc3S(=O)c3ccc(C(=O)N4CCN(c5ccccc5F)CC4)cc32)c1 (stereo unspecified)	?	-30.8	?	-13.2%	-5.1%	?
O=S1(=O)CC=C(CSC(=S)NC2CCS(=O)(=O)C2)C1 (stereo unspecified)	-5.8%[46.1 µM]	33.8	i	-3.2%	11.2µM*	10.1%[46.1 µM]
C#CCOCCOCCOCCNc1nc(N2CCOCC2)nc(N2CCN(C(=O)CCCCCCCCCCNC(=O)[C@@H]([C@H](C)O)n3cc(C)nn3)CC2)n1	.	-15.4	i	-27.2%	-9.2%	.
CCCCCCn1c(=O)n2n(c1=O)C[C@]1(OC(=O)NCC3CCCCC3)CN(S(=O)(=O)c3ccc(C)cc3)C[C@]1(O)C2	.	11.7	?	10µM*	?	.
COc1ccc(C(=O)C[n+]2ccccc2C)cc1	12.8%	-37.5	-14.8%	-11.1%	4.8%	?
Cc1ccc(C2(c3ccc(C)cc3)CC2C(=O)Nc2ccc([N+](=O)[O-])cc2O)cc1 (stereo unspecified)	12.6µM*	-102.1*	-23.7%	?	-19.4%	?
O=C(Nc1cccc(Cl)c1)c1ccc2c(c1)SC1=NS(=O)(=O)CCN12	?	-79.0*	?	-18.8%	-19.1%	?
CCSc1ccc(-c2cc(NC=O)c3ncc(-c4cccc(C(=O)NCCN(C)C)c4)n3c2)cc1	.	-21.2	11.7%	-5.3%	-14.8%	.
COc1ccc2c3c(n(C)c2c1)[C@@H](CO)N(S(C)(=O)=O)CC31CCN(C(=O)C2CCCC2)CC1	.	5.6	.	.	.	.
O=C(NCCc1nc2ccccc2[nH]1)c1cccc(Br)c1	2.5%	-70.0*	-11.5%	-8.1%	-24.4%	0.8%[46.1 µM]
O=C(Cc1ccccn1)c1ccccc1	.	-9.1	-3.5%	0.8%	26.2%	.
CCN1C(=O)c2ccc(C(=O)Nc3cccc(C(=O)O)c3)cc2C1=O	-6.7%	-10.3	-6.4%	-1.8%	14.1µM*	15.5%
CC(C)C(=O)N[C@@H]1CCCN1C(=O)C=Cc1ccccc1	-0.4%[14.3 µM]	.	.	.	.	-46.9%[14.2 µM]
COc1cccc([C@H]2C(C(=O)c3sc(C)nc3C)=C(O)C(=O)N2CCN2CCOCC2)c1OC	.	.	.	.	.	9.8%
CCCOc1ccc(C2C3=C(Nc4nc(N)[nH]c(=O)c42)c2ccccc2C3=O)cc1 (stereo unspecified)	.	-67.3*	.	.	19.4%	.
Cc1occc1-c1nnc(SC(C)C(=O)Nc2ccccc2F)o1 (stereo unspecified)	11.2µM*	47.7	-2.4%	-12.2%	23.8%	?
O=C(c1ccc(S(=O)(=O)c2ccc(F)cc2)c([N+](=O)[O-])c1)N1CCCCCC1	?	?	-18.7%	?	12.6µM*	?
CC(C)(C)NC(=O)NC(=O)COC(=O)c1cccc(NS(=O)(=O)c2ccc(F)c(F)c2)c1	10µM*	36.8	i	-26.8%	-19.4%	?
CCOc1ccc(NC(=O)N(Cc2c[nH]c3ccccc23)C2CCCCCC2)cc1	-4.9%[46.1 µM]	104.1	1.2%[7.34 µM]	1.0%[7.34 µM]	45.4%	?
OC[C@H]1OC(O)[C@H](O)[C@@H](O)[C@H]1O (stereo partly specified)	.	-61.3*	-0.7%	-11.1%	-21.8%	.
O=C1NC(=Nc2cccc([N+](=O)[O-])c2)SC1(CO)CO	7.0%[46.1 µM]	-64.5*	-22.2%	-8.6%	-20.6%	3.2%[46.1 µM]
Cc1ccc(S(=O)(=O)N2CCOCC2)cc1C(=O)N1CCN(c2ccc(C(F)(F)F)cn2)CC1	?	-76.3*	i	-6.1%	?	?
Cc1cccc(-c2cc(C(=O)N/N=C/c3cccnc3)c3ccccc3n2)c1	-8.8%[46.1 µM]	8.6	?	14.2%	4.7%	?
SMILES	LASV entry inh	HCMV antiviral	Vaccinia mCherry	Vaccinia Venus	FMDV inh	Marburg entry inh
CC(C)COC(=O)c1ccc2[nH]c(O)c(C=Nc3ccc(S(N)(=O)=O)cc3)c2c1	0.996µM*	.	.	.	.	.
O=C(Cc1ccc([N+](=O)[O-])cc1)N1CCN(c2ccc([N+](=O)[O-])cc2)CC1	.	-34.0	.	.	?	.
Nc1c(C(=O)OCC2CCCO2)c2nc3ccccc3nc2n1-c1ccc2c(c1)OCCO2 (stereo unspecified)	10.7%	-66.0*	.	-10.4%	-30.0%	-6.2%
COc1ccc(/C=C2\SC(=O)N(CCNC(=O)Cc3coc4cc(C)ccc34)C2=O)cc1OC	-1.8%	-99.3*	.	.	39.8µM*	?
O=C(Nc1ccccc1)c1ccc2c(c1)OCCO2	?	21.2	i	-16.9%	5.5%	?
O=C(Nc1nc(-c2ccccc2)cs1)c1ccc(S(=O)(=O)N2CCc3ccccc32)cc1	?	-77.4*	i	?	?	?
O=C(Nc1cccc2c1CCCC2)c1cc([N+](=O)[O-])ccc1Cl	?	-104.8*	-4.9%[1.46 µM]	-23.7%	?	-24.0%
C[C@@H]1CN(C2CCN(C(=O)COc3ccccc3)CC2)C[C@H](C)O1	.	.	.	.	.	7.4%
Cc1nc2ccccc2c2oc(C(=O)N3CC(C)CC(C)C3)cc12 (stereo unspecified)	.	-36.9	.	.	?	.
C[C@H](N)C(=O)NC[C@H]1O[C@@H](n2cnc3c(N)ncnc32)[C@H](O)[C@@H]1O	.	-74.6*	-13.2%	2.3%	-22.2%	.
COCCOc1ccc(C(F)(F)F)cc1NC(=O)COC(=O)c1cc([N+](=O)[O-])ccc1N1CCOCC1	?	?	-14.5%	-26.0%	-13.4%	12.6µM*
CC(C)CNC(=O)c1csc(C(O)C(C)C)n1 (stereo unspecified)	.	-3.4	.	.	.	.
COCCN(C(=O)CSc1n[nH]c(-c2ccc(OC)cc2)n1)c1c(N)n(Cc2ccccc2)c(=O)[nH]c1=O	-17.3%	-12.9	i	-5.6%	-15.2%	-13.1%
O=C(NCCCN1CCOCC1)c1cc2ccccc2cc1O	21.8%	-8.9	i	-11.0%	16.5%	0.0%
Cc1ccc(O/C=C2/Nn3c(nnc3-c3cc(-c4ccccc4)n[nH]3)S2)cc1	.	.	-10.5%	-27.6%	.	.
O=C(Nc1ccc2c(c1)OCCO2)c1cccc2nc3ccccc3nc12	-29.3%	-92.1*	.	.	?	?
Cc1noc(C)c1-c1ccc2ncnc(NCCN3CCOCC3)c2c1	.	.	.	.	14.8%	.
CC(C)Cc1ccc(C(=O)NCCOc2ccccc2)o1	2.82µM*	20.6	-12.8%	1.4%	-2.2%	-3.4%[46.1 µM]
COc1ccc(F)cc1C(=O)C1CCCN(Cc2cccn2-c2ccccn2)C1 (stereo unspecified)	10µM*	?	?	-15.2%	-29.0%	?
Cc1cc(C)cc(NC(=O)Cn2nnc(C(=O)Nc3cc(C)cc(C)c3)c2N)c1	-17.4%[46.1 µM]	-83.1*	-11.1%	-18.2%	-11.3%	-29.5%[46.1 µM]
CCOCCOC(=O)c1[nH]c2c(c1C)C(=O)CC(c1ccc(OC)c(OC)c1)C2 (stereo unspecified)	?	?	-4.2%	-6.8%	22.4µM*	?
CC(C)NCC(O)COc1ccc(Br)cc1 (stereo unspecified)	-14.0%	11.6	-14.0%	-13.4%	-8.0%	?
